The conditions of test [1]: Ebola virus entry assay, green fluorescence channel.
For test [2] the following is noted: Ebola virus entry assay, blue channel fluorescence.
The conditions of test [3]: Ebola virus entry assay, ratio channel.
The conditions of test [4]: Ebola virus entry assay, green channel fluorescence.
For test [5] the following is noted: Ebola virus entry assay, reporter ratio channel; Channel type: primary.
For test [6] the following is noted: Ebola virus entry assay, blue channel (ratio component).

A number with no mark means an inactive call. For some assays here: Measured potencies and affinities stand elsewhere. Active and inactive are the calls of the source. The rule behind the calls is not given here.

We go through 27 molecules from PubChem BioAssay (NCATS).
Throughout, for efficacy: 0% is about no effect.

As to `CN1CCCN=C1/C=C/c1cccs1`, in test [1], the efficacy is -15%. For the same molecule, the call in test [2], in test [3], in test [4], in test [5] and in test [6] was inactive.
Turning to `CC(=O)Oc1ccc(C(=C2CCCCC2)c2ccc(OC(C)=O)cc2)cc1`, the efficacy in test [1] was -12.6%. In addition, the molecule was classed as inactive in test [2], in test [3], in test [4], in test [5] and in test [6].
For `CC(C)=CCNc1ncnc2c1ncn2[C@@H]1O[C@H](CO)[C@@H](O)[C@H]1O`, the efficacy in test [1] was 38.7%. For the same molecule, the call in test [2], in test [3], in test [4], in test [5] and in test [6] was inactive.
As usually defined, the AC50 is the concentration at which the activity in the assay is half-maximal. For `CC[C@H]1CN2CCc3cc(OC)c(OC)cc3[C@@H]2C[C@@H]1C[C@H]1NCCc2cc(OC)c(OC)cc21`, in test [1], the efficacy is 58.8%. For the same molecule, the AC50 in test [2], in test [3] and in test [5] was 17.8 µM (active) in each case. Besides, the molecule was called inactive in test [4].
For the molecule `Cc1nnc(C(=O)NC(C)(C)c2nc(C(=O)NCc3ccc(F)cc3)c(O)c(=O)n2C)o1`, in test [1], the efficacy was -16.5%. The result in test [2], in test [3], in test [4], in test [5] and in test [6] was inactive.
For the molecule `CC(=O)Nc1ccn(C2COC(COC(=O)c3ccccc3)O2)c(=O)n1` (stereo unspecified), the efficacy in test [1] is -16%. In addition, the result in test [2], in test [3], in test [4], in test [5] and in test [6] was inactive.
Consider `CCOC(=O)c1cc(=O)c2c(OCC(COc3cccc4oc(C(=O)OCC)cc(=O)c34)OC(=O)[C@@H](N)CCCCN)cccc2o1`, for which the efficacy in test [1] is -21.2%. Moreover, the outcome in test [2], in test [3], in test [4], in test [5] and in test [6] was inactive.
In the case of `O=C1CC2(CCCC2)CC(=O)N1CCNCC1COc2ccccc2O1` (stereo unspecified), the efficacy in test [1] is 16.2%. Moreover, the result in test [2], in test [3], in test [4], in test [5] and in test [6] was inactive.
With `C[C@H](O)C(=O)Nc1c(I)c(C(=O)NC(CO)CO)c(I)c(C(=O)NC(CO)CO)c1I`, the efficacy in test [1] is 6.82%. The molecule was classed as inactive in test [2], in test [3], in test [4], in test [5] and in test [6].
Regarding `CCN(CC)CCNC(=O)c1cc(Br)c(N)cc1OC`, in test [1], the efficacy was 15.9%. Also, the outcome in test [2], in test [3], in test [4], in test [5] and in test [6] was inactive.
For `COc1ccc(CCC(C)=O)cc1`, the efficacy in test [1] was 11.4%. The outcome in test [2], in test [3], in test [4], in test [5] and in test [6] was inactive.
As to `CCOC(=O)NNc1nncc2ccccc12`, the efficacy in test [1] was -15.2%. The molecule was classed as inactive in test [2], in test [3], in test [4], in test [5] and in test [6].
Consider `O=C1c2ccccc2C(=O)C1c1ccccc1`, for which the efficacy in test [1] is 13.2%. Further, the call in test [2], in test [3], in test [4], in test [5] and in test [6] was inactive.
For the molecule `C#CCN(C)Cc1ccccc1`, in test [1], the efficacy was -14.7%. Moreover, the molecule was called inactive in test [2], in test [3], in test [4], in test [5] and in test [6].
Turning to `C[C@]12CC[C@H](O)CC1=CC[C@@H]1[C@@H]2CC[C@]2(C)C(=O)CC[C@@H]12`, the efficacy in test [1] is 42.1%. Also, the molecule was classed as inactive in test [2], in test [3], in test [4], in test [5] and in test [6].
For `CCCCN(CCCC)C(C(N)=O)c1ccc(OC)cc1` (stereo unspecified), the efficacy in test [1] is 14.3%. Also, the result in test [2], in test [3], in test [4], in test [5] and in test [6] was inactive.
For `Cc1ccc2nc(N)[nH]c(=O)c2c1Sc1ccncc1`, the efficacy in test [1] is 17.5%. Further, the molecule was called inactive in test [2], in test [3], in test [4], in test [5] and in test [6].
For the molecule `CCC(CC)(CC(=O)Nc1cccc(/C=C/c2nc(C3CCC3)cs2)c1)C(=O)O`, the efficacy in test [1] is -22.5%. Moreover, the outcome in test [2], in test [3], in test [4], in test [5] and in test [6] was inactive.
With `NCCNC(=O)c1ccc(Cl)cn1`, the efficacy in test [1] was -25.1%. For the same molecule, the result in test [2], in test [3], in test [4], in test [5] and in test [6] was inactive.
As for `NC(CSCC(=O)O)C(=O)O` (stereo unspecified), in test [1], the efficacy was -16%. Besides, the call in test [2], in test [3], in test [4], in test [5] and in test [6] was inactive.
Consider `CC(C(=O)O)c1ccc2c(c1)Cc1cccnc1O2` (stereo unspecified), for which, in test [1], the efficacy is -16.5%. Further, the result in test [2], in test [3], in test [4], in test [5] and in test [6] was inactive.
Regarding `Cn1c(=O)c2c(ncn2CC2OCCO2)n(C)c1=O`, in test [1], the efficacy is -17.6%. Besides, the result in test [2], in test [3], in test [4], in test [5] and in test [6] was inactive.
Consider `Oc1cccc2[nH]ccc12`, for which the efficacy in test [1] is 14.5%. In addition, the result in test [2], in test [3], in test [4], in test [5] and in test [6] was inactive.
Take `N#Cc1cc(NC(=O)C(=O)O)c(Cl)c(NC(=O)C(=O)O)c1`: the efficacy in test [1] is 18.8%. Moreover, the call in test [2], in test [3], in test [4], in test [5] and in test [6] was inactive.
For `CN1[C@@H]2CC[C@H]1CC(NC(=O)n1c(=O)[nH]c3ccccc31)C2` (stereo partly specified), the efficacy in test [1] is -15.6%. Further, the molecule was classed as inactive in test [2], in test [3], in test [4], in test [5] and in test [6].
With `O=C(O)c1ccc(OCCN2CCCCC2)cc1`, the efficacy in test [1] is -23.5%. In addition, the molecule was called inactive in test [2], in test [3], in test [4], in test [5] and in test [6].
As for `CCC1(c2ccccc2)CCC(=O)NC1=O` (stereo unspecified), the efficacy in test [1] is 11%. The call in test [2], in test [3], in test [4], in test [5] and in test [6] was inactive.
